Reference: PubChem BioAssay (NCI)
The panel holds about 83,000 compounds, 20% with a hit somewhere; the sample as a whole holds those more often.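 A percent growth of 40 corresponds to 60% growth inhibition; 0 means no net growth; -100 means all cells died. Active threshold: below 10.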 Unmarked numbers belong to inactive results. Active and inactive are the calls of the source.

Legend:
Assay in all cases: NCI-60 one-dose screen, 48 h (100 = growth as untreated, 0 = no growth, -100 = all killed)
NCI-H23 lung = settings: 10 µM unless noted
NCI-H226 lung = settings: 10 µM unless noted
NCI-H322M lung = settings: 10 µM unless noted
HOP-62 NSCLC = settings: 10 µM unless noted
NCI-H460 lung = settings: 10 µM unless noted
HOP-92 NSCLC = settings: 10 µM unless noted
NCI-H522 lung = settings: 10 µM
786-0 renal = settings: 10 µM unless noted
COLO 205 colon = settings: 10 µM unless noted

SMILES | growth (NCI-H23 lung) | growth (NCI-H226 lung) | growth (NCI-H322M lung) | growth (HOP-62 NSCLC) | growth (NCI-H460 lung) | growth (HOP-92 NSCLC) | growth (NCI-H522 lung) | growth (786-0 renal) | growth (COLO 205 colon)
O=C(Nc1nc(-c2ccc(Cl)cc2)cs1)c1cc(-c2ccc(Br)cc2)nc2ccc(Cl)cc12 | 33.5% | 71.2% | 92.1% | 37.2% | 108% | 5.28% (active) | 75.3% | 43% | 89.1%
Cc1ccc(S(=O)(=O)N2CCN(C(=O)CSc3nc4ccc(C)cc4[nH]3)CC2)cc1 | 105% | 91.3% | 116% | 106% | 110% | 96.6% | 97.2% | 107% | 143%
CN[C@@H]1C(OC2[C@H](O[C@H]3[C@H](O)[C@@H](O)[C@H](N=C(N)N)[C@@H](O)[C@@H]3N=C(N)N)OC(C)[C@]2(O)CO)OC(CO)C(O)C1O (stereo partly specified) | 103% | 108% | 111% | 107% | 113% | 118% | 112% | 106% | 109%
C/C=C(/C(=C/C)c1ccc(O)cc1)c1ccc(O)cc1 | 48% | 69.9% | 27.4% | 36% | 20.2% | 58.5% | 55.3% | 39.3% | 73.9%
COc1cccc(C2=NN(C(C)=O)C(c3cc(OC)c(OC)c(OC)c3)C2)c1 (stereo unspecified) | 52% | 90.1% | 77% | 31.5% | -0.923% (active) | -0.613% (active) | -38% (active) | 30% | 22.2%
Cc1c2oc3c(C)ccc(C(=O)OC(C)C4NC(=O)C(C(C)C)N(C)C(=O)CN(C)C(=O)C5CCCN5C(=O)C(C(C)C)NC4=O)c3nc-2c(C(=O)OC(C)C2NC(=O)C(C(C)C)N(C)C(=O)CN(C)C(=O)C3CCCN3C(=O)C(C(C)C)NC2=O)c(N)c1=O (stereo unspecified) | -7.25% (active) | -40.7% (active) | 1.84% (active) | -20.4% (active) | 5.45% (active) | -15.7% (active) | -60.1% (active) | -11.9% (active) | -63.8% (active)
COC(=O)c1c(NC(=O)CSc2nnnn2-c2ccc(OC)cc2)sc(C)c1C | 76.7% | 79.4% | 100% | 99.3% | 106% | 75.1% | 91.1% | 107% | 105%
O=[N+]([O-])c1ccc2[nH]cc(-c3c4ccccc4cc4[nH]c5ccc([N+](=O)[O-])cc5c34)c2c1 | 33.1% | 39.5% | 47.3% | 48.5% | 4.24% (active) | 44.7% | 11.3% | 1.4% (active) | 14%
O=C(O)CCNS(=O)(=O)c1ccc(-c2ccccc2)cc1 | 98.4% | 92% | 129% | 103% | 114% | 83.9% | 98.4% | 106% | 111%
COc1ccc(C(=O)COc2cccc(/C=C3\CSc4ccc(Cl)cc4C3=O)c2)cc1 | 87.1% | 75.1% | 93.5% | 95.8% | 101% | 68% | 61.7% | 97.3% | 123%
COc1cc(/C=N/NC(=O)c2ccc(C(F)(F)F)nc2Nc2ccc(Cl)cc2C)ccc1O | 47.9% | 39.6% | 25.5% | 9.04% (active) | 24.5% | 40% | 44.6% | 4.66% (active) | 51.8%
COc1ccc2[nH]c(=O)c(CNc3ccc(Nc4nccc(-c5ccc(Cl)cc5)n4)cc3)cc2c1 | 91.5% | 91.7% | 87.6% | 102% | 93.7% | 87.1% | 83.8% | 98% | 100%
CC1C(=O)NC2=Nc3ccccc3C(=O)NN21 (stereo unspecified) | 97.2% | 92.9% | 97.2% | 87.8% | 104% | 94.9% | 97.5% | 97.9% | 104%
COc1ccc2c(c1)[n+](=O)c(/C=C/C(=O)c1cc(OC)c(OC)c(OC)c1)c(C)n2[O-] | 80% | 84.5% | 110% | 94.3% | 81.8% | -22.4% (active) | -60.1% (active) | 67.2% | 32%
CCSc1nc(Nc2ccc(S(=O)(=O)Nc3ccon3)cc2)c(C#N)c(-c2cccc(Br)c2)n1 | 101% | 77.2% | 74.3% | 93.9% | 106% | 90.2% | 87.3% | 94.8% | 117%
O=C(/C=C/c1cccc(O)c1)c1cccc(-n2cc(-c3ccccc3)[nH]c2=O)c1 | 14.4% | 3.79% (active) | 21.4% | 16.9% | 34.8% | 26.7% | -21.8% (active) | -59.7% (active) | 83.8%
Nc1ccn(C2O[C@H](CO)[C@@H](O)[C@@H]2O)c(=O)n1 (stereo partly specified) | 28.2% | 34.3% | 62.6% | 26.7% | 6.43% (active) | 53.8% | 68.1% | 10.2% | 57.3%
COc1ccc2cc(-c3nc4ccccc4[nH]3)c(=O)oc2c1 | 93.1% | 97.5% | 96.3% | 93.9% | 101% | 80.3% | 88.7% | 98% | 119%
CC(=O)O[C@H]1CC[C@@]2(C)C(=CC[C@@H]3[C@@H]2CC[C@]2(C)C(c4cccnc4)=CC[C@@H]32)C1 | 66.6% | 64.1% | 95.6% | 75.7% | 68.2% | 79.4% | 38.3% | 13.6% | 81.8%
NC(=NCCCCCCN=C(N)/N=C(\N)Nc1ccc(Cl)cc1)/N=C(\N)Nc1ccc(Cl)cc1 | 8.42% (active) | -9.31% (active) | 19.8% | -25.3% (active) | -1.1% (active) | -3.2% (active) | -11.1% (active) | 14% | -96.4% (active)
Cc1cc(Br)c(C)cc1Br | 97.9% | 94.4% | 96.4% | 99.4% | 114% | 91.4% | 96% | 101% | 110%
O=C(COc1ccc(/C=C2\Oc3ccc4ccccc4c3C2=O)cc1)c1ccc([N+](=O)[O-])cc1 | 96.5% | 105% | 99.9% | 118% | 104% | 96.7% | 49% | 103% | 134%
COc1ccc(CNC(=O)c2c(C)n([O-])c3cc(F)c(F)cc3[n+]2=O)cc1 | 41.9% | 99.6% | 97.1% | 107% | 97.2% | 89.1% | 77.9% | 92.9% | 131%
COCCCNS(=O)(=O)c1ncnc2nc[nH]c12 | 96.4% | 134% | 119% | 93.4% | 105% | 120% | 119% | 98.9% | 112%
CSc1nc(Nc2ccc(S(=O)(=O)Nc3ccon3)cc2)c(C#N)c(-c2ccc(Cl)cc2)n1 | 94.2% | 95% | 98.3% | 106% | 112% | 109% | 84.9% | 94.7% | 108%
COc1ccc2c(c1)C(=Nc1cc(OC)c(OC)c(OC)c1)C(=O)N2 | 96.6% | 97.1% | 108% | 36.1% | 116% | 56.8% | 89.9% | 104% | 92.5%
O=C(c1ccccc1)c1ccc(Oc2ccc([N+](=O)[O-])cc2[N+](=O)[O-])cc1 | 86.2% | 48.4% | 109% | 99.1% | 103% | 52.9% | -26.6% (active) | 71.9% | 84%
O=C(O)CCC(=O)OC[C@@H](NC(=O)C(Cl)Cl)[C@H](O)c1ccc([N+](=O)[O-])cc1 | 98.4% | 89.3% | 99.5% | 98.5% | 111% | 86.7% | 91.7% | 93.7% | 99.4%
CCCCN1c2nc3ccccc3cc2Sc2cc3ccccc3nc21 | 97.6% | 93.2% | 104% | 90.7% | 99% | 28.4% | 92.8% | 98.5% | 132%
